For 20 compounds, inhibition results are on record in ChEMBL document CHEMBL1961873, “Compounds: GSK PKIS; Assays: Nanosyn kinase panel” (2012).

For experiment [1], the target named is Tyrosine-protein kinase Fyn (Homo sapiens) (UniProt P06241). As to conditions: at 1 µM.
Experiment [2] deals with Tyrosine-protein kinase HCK (Homo sapiens) (UniProt P08631). As to conditions: at 0.1 µM.
The target is the same in experiment [3]. As to conditions: at 1 µM.
Experiment [4] concerns the target Insulin-like growth factor 1 receptor (Homo sapiens) (UniProt P08069). As to conditions: at 0.1 µM.
Experiment [5] has the same target. The settings on record: at 1 µM.
Experiment [6] addresses Insulin receptor (Homo sapiens) (UniProt P06213). The settings on record: at 0.1 µM.
Experiment [7] shares this target. The settings on record: at 1 µM.
The target in experiment [8] is Insulin receptor-related protein (Homo sapiens) (UniProt P14616). The settings on record: at 0.1 µM.
The target is the same in experiment [9]. The settings on record: at 1 µM.
The target of experiment [10] is T1, Tyrosine-protein kinase ITK/TSK (Homo sapiens) (UniProt Q08881).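 Note: mean percent inhibition of ITK from the GSK PKIS screen.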
T1 sequence (whole entry): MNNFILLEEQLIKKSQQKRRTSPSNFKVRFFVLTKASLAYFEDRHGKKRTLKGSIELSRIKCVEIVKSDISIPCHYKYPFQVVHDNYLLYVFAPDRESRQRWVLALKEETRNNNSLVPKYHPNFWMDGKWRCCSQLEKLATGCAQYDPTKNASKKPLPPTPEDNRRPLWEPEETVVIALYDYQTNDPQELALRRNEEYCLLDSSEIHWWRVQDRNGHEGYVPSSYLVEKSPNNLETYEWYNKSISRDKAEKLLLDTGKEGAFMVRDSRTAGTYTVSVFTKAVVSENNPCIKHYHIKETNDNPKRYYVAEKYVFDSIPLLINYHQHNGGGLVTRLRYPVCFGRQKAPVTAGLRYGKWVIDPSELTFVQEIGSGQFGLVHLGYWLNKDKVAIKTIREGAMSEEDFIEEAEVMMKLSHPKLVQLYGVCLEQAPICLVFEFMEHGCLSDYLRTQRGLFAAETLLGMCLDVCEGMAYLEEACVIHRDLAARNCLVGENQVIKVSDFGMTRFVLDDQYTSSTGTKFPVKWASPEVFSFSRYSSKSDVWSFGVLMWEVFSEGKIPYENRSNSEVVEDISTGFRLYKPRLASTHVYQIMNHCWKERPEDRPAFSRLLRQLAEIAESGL
As to conditions: at 0.1 µM.

The structures appear in SMILES notation. “And” between values parts separate entries of the source, which are not always exact repeats. Equal entries are not always repeated.

Chain of Tyrosine-protein kinase Fyn (Homo sapiens) (P06241 2-537 limits assumed): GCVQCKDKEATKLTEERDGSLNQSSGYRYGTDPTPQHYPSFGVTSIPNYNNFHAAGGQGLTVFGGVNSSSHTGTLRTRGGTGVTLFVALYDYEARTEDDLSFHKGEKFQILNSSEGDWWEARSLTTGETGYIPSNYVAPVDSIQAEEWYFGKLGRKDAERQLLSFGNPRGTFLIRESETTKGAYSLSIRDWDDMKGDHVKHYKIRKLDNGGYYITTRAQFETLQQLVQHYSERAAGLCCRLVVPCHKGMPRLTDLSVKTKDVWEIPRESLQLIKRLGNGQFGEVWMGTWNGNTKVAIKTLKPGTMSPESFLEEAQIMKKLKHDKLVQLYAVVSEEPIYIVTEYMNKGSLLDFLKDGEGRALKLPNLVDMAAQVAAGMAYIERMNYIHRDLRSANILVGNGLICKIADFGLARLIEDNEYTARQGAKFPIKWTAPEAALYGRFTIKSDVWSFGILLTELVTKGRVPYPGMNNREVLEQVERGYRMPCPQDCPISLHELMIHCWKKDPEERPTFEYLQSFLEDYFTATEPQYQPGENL
Chain of Insulin receptor (Homo sapiens) (P06213 28-758 limits assumed): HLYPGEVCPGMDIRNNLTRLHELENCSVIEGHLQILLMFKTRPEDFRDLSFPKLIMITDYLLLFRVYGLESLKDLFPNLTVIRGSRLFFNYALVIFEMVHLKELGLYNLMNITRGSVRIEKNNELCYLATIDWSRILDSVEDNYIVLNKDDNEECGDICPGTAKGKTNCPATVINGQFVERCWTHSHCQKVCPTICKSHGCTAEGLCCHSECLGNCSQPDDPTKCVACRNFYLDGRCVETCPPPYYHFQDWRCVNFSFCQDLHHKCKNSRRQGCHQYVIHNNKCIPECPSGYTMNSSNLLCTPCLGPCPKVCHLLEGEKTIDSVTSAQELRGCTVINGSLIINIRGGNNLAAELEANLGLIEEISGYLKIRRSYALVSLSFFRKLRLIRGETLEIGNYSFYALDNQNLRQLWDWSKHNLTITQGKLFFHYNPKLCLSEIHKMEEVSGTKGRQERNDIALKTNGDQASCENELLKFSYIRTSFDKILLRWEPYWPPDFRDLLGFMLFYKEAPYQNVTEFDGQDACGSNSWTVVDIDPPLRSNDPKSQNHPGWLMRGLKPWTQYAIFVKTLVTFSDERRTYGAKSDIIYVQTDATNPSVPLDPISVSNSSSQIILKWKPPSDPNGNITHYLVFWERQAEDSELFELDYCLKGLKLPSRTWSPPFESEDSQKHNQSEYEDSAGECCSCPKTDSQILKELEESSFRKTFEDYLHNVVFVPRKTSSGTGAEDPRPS
Chain of Insulin receptor (Homo sapiens) (P06213 763-1382 limits assumed): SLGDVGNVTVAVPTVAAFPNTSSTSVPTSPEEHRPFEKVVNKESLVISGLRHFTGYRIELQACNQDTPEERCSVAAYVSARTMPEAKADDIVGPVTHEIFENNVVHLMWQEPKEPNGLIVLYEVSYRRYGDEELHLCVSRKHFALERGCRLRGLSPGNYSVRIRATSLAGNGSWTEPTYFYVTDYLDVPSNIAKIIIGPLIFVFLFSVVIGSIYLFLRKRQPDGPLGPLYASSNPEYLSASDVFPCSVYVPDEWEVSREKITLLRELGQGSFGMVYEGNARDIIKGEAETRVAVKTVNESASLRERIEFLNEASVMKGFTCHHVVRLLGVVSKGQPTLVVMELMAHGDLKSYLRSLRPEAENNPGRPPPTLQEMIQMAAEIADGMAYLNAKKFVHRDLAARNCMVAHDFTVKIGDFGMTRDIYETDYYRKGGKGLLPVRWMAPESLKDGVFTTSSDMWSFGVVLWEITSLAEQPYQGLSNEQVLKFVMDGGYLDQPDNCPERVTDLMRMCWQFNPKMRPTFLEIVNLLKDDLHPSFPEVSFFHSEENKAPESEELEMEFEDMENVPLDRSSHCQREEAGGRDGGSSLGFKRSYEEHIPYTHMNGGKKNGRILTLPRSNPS
Chain of Insulin-like growth factor 1 receptor (Homo sapiens) (P08069 31-736 limits assumed): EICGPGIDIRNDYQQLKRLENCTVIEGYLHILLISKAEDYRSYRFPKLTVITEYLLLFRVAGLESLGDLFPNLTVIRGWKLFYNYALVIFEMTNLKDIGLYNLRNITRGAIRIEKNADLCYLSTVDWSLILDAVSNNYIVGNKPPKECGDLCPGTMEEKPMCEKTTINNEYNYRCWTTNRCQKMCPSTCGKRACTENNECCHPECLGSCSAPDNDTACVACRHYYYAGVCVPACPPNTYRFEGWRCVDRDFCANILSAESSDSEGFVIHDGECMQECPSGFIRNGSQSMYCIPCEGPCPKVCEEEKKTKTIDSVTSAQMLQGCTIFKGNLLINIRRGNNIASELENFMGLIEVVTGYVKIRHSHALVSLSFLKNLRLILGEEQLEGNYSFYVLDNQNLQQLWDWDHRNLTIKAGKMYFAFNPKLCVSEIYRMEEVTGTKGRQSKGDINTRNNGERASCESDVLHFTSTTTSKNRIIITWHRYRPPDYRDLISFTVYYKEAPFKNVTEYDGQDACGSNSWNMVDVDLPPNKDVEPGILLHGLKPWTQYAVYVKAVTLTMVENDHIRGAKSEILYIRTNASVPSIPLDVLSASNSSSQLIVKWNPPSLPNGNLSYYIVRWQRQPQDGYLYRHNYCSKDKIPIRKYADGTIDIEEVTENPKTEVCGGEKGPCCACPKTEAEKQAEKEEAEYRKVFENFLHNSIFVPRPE
Chain of Insulin-like growth factor 1 receptor (Homo sapiens) (P08069 741-1367 limits assumed): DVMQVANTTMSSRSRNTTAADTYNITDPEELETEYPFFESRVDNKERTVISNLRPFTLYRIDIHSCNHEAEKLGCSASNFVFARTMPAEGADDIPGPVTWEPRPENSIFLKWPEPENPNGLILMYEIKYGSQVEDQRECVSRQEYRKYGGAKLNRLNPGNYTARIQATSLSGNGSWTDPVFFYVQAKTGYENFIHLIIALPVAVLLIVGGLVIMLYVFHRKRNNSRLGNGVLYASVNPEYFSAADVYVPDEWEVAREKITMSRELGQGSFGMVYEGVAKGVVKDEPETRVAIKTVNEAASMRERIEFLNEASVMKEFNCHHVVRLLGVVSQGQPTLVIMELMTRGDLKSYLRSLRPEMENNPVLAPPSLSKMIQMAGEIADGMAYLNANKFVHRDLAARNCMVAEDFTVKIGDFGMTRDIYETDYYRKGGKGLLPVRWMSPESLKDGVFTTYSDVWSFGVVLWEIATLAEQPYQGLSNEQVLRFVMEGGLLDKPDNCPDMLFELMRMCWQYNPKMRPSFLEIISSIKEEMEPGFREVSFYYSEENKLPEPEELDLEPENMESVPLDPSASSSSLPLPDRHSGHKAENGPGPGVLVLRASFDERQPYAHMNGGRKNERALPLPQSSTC
Chain of Insulin receptor-related protein (Homo sapiens) (P14616 27-742 limits assumed): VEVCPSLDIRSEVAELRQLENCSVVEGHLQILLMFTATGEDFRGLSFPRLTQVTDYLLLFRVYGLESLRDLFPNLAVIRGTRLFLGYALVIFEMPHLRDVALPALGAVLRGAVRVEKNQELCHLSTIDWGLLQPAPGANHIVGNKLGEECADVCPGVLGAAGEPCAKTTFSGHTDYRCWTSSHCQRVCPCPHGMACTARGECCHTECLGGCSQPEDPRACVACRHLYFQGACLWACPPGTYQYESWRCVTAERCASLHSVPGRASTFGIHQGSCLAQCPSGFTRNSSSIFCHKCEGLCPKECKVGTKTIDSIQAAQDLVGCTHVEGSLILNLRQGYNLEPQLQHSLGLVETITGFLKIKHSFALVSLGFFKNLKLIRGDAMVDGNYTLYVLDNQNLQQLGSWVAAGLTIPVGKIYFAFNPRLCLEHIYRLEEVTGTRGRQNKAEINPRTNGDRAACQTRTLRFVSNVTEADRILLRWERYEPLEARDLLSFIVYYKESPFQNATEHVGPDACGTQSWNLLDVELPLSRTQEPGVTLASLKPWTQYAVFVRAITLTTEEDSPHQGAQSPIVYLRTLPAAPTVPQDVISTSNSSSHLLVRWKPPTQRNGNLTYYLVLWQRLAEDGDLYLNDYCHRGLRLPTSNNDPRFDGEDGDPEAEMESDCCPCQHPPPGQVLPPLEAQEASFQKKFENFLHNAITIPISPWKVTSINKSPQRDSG
Chain of Insulin receptor-related protein (Homo sapiens) (P14616 747-1297 limits assumed): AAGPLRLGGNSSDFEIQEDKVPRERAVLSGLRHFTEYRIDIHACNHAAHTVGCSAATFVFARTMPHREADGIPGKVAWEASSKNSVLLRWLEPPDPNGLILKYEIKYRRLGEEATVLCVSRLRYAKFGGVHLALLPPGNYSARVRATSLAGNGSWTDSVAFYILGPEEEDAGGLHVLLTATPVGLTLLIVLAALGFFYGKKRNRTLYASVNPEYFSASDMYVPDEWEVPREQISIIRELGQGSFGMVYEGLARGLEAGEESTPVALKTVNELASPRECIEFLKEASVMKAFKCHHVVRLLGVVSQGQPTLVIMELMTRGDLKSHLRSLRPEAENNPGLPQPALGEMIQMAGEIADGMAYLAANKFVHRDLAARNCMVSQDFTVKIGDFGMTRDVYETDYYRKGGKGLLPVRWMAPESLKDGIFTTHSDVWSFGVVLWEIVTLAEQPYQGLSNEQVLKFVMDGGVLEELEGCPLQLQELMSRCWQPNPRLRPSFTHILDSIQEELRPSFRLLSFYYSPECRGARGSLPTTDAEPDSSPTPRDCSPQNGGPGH
Chain of Tyrosine-protein kinase HCK (Homo sapiens) (P08631 2-526 limits assumed): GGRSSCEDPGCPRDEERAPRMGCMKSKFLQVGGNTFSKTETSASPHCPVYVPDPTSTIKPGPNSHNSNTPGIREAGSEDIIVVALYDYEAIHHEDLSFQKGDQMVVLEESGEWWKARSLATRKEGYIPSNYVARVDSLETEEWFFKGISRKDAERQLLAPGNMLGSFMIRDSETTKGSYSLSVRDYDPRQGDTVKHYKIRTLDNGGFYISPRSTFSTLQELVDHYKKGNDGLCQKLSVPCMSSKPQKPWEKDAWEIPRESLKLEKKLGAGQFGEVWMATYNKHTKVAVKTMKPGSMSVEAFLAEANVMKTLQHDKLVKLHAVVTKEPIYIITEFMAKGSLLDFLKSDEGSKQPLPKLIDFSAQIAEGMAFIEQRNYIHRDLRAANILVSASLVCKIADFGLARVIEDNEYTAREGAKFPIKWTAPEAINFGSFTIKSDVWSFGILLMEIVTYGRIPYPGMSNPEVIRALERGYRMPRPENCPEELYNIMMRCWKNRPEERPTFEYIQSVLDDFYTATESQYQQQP

For `CC(C)c1ccc(-c2cc(-c3c[nH]nc3-c3ccccn3)ccn2)cc1`, the inhibition was 1.91% in experiment [1]; 2.47% in experiment [2]; 4.67% in experiment [3]; 1% in experiment [4]; 2.04% in experiment [5]; -0.15% in experiment [6]. Besides, the inhibition in [7] was 1.37%; in [8], -0.94%; in [9] it was -0.37%; in experiment [10], 0.84%.

As for `OCCCNc1nccc(-c2c(-c3ccc(F)cc3)nn3cc(C(F)(F)F)ccc23)n1`, the inhibition in [1] was found to be 4.88%; in [2], 5.52%; in experiment [3], 5.92%; in experiment [4], 1.8%; in [5], 1.03%; in [6], 0.28%. In addition, the inhibition in experiment [7] worked out at 3.33%; in experiment [8], 3.08%; in experiment [9], 1.53%; in [10] it was 1.09%.

As for `COc1cc(N2CCN(C(C)C)CC2)ccc1Nc1nc(Nc2cccc(F)c2C(=O)O)c2cc[nH]c2n1`, the inhibition in experiment [1] was determined as 0.99%; in [2], 4.6%; in experiment [3], 9.23%; in experiment [4], 65.7%; in experiment [5], 89.8%; in experiment [6], 82.6%. In addition, the inhibition in [7] was 95.5%; in experiment [8], 22.1%; in [9], 82.3%; in experiment [10], 1.35%.

With `Cc1nnc(-c2cccc(-c3ccc(C(=O)NCC4CC4)cc3)c2)o1`, the inhibition in experiment [1] stood at 0.54%; in experiment [2], 5.93%; in [3], 8.3%; in experiment [4], 3.76%; in [5], 6.53%; in experiment [6], 9.39%. In addition, the inhibition in experiment [7] stood at 5.71%; in [8], 4.48%; in experiment [9], 3.22%; in experiment [10], 0.99%.

As to `COc1ccccc1-c1cc(/C=C2\C(=O)Nc3ncc(Br)cc32)cc(Br)c1O`, the inhibition in [1] is 26.3%; in experiment [2], 7.67%; in experiment [3] it was 12.5%; in [4], 0.89%; in experiment [5], 2.09%; in experiment [6], 3.72%. Also, the inhibition in [7] is 6.87%; in experiment [8] it was 2.46%; in experiment [9] it was 1.02%; in [10], 1.08%.

`CS(=O)(=O)Nc1ccc(-c2ccc3c(NC(=O)C4CC4)n[nH]c3c2)cc1`: the inhibition turned out to be 2.5% in experiment [1]; 5.35% in experiment [2]; 8.62% in experiment [3]; 7.15% in experiment [4]; 5.41% in [5]; 4.13% in experiment [6]. In addition, the inhibition in [7] came to 5.66%; in experiment [8], 3.14%; in experiment [9], 2.41%; in experiment [10], 1.56%.

Regarding `O=C(O[C@H]1CN[C@H](C#Cc2cc3ncnc(Nc4ccc5c(ccn5Cc5cc(F)ccc5F)c4)c3s2)C1)N1CCOCC1`, the inhibition in experiment [1] is 0.77%; in experiment [2], 4.89%; in experiment [3], 8.93%; in experiment [4], 2.56%; in experiment [5] it was 2.8%; in experiment [6], 6.64%. Besides, the inhibition in [7] is 2.68%; in experiment [8], 1.67%; in [9], 2.01%; in [10] it was 1.67%.

As for `CC1=C(C(=O)Nc2ccc3[nH]ncc3c2)C(c2ccc(F)cc2)N=C(c2ccc(C(F)(F)F)nc2)N1` (stereo not given), the inhibition is 3.27% in [1]; 4.24% in experiment [2]; 12.2% in experiment [3]; 3.5% in experiment [4]; 3.35% in experiment [5]; 3.82% in experiment [6]. Further, the inhibition in experiment [7] was 1.7%; in experiment [8] it was 1.92%; in experiment [9], 1.25%; in [10], 1.64%.

As to `CS(=O)(=O)CCNCc1ccoc1-c1ccc2ncnc(Nc3ccc(OCc4ccccc4)cc3)c2c1`, the inhibition in [1] was 7.94%; in experiment [2] it was 0.7%; in [3] it was 5.65%; in experiment [4], 1.37%; in experiment [5] it was -0.73%; in [6], 0.36%. In addition, the inhibition in experiment [7] is 1.13%; in [8], -1.72%; in experiment [9], 0.44%; in [10], -0.12%.

As to `CN(C)CCNC(=O)Nc1ccc(N(C)c2ccnc(Nc3ccc(CS(C)(=O)=O)cc3)n2)cc1`, the inhibition in experiment [1] is 3.44%; in [2] it was 6.05%; in experiment [3], 12.3%; in experiment [4] it was 5.44%; in experiment [5], 8.75%; in experiment [6] it was 3.47%. Besides, the inhibition in experiment [7] came out at 5.6%; in experiment [8] it was 2.48%; in experiment [9], 3.81%; in [10] it was 1.62%.

For `CCn1c(-c2nonc2N)nc2cncc(C(=O)NCCNC)c21`, the inhibition in experiment [1] was found to be 2%; in experiment [2] it was 4.96%; in experiment [3], 6.37%; in experiment [4], 1.12%; in experiment [5] it was 5.76%; in experiment [6], 5.87%. Further, the inhibition in [7] is 15.3%; in experiment [8], 3.26%; in experiment [9], 5.53%; in [10] it was -0.27%.

As to `O=C(O[C@H]1CN[C@H](C#Cc2cc3ncnc(Nc4ccc5c(cnn5Cc5ccccc5)c4)c3s2)C1)N1CCOCC1`, the inhibition in [1] was 8.19%; in experiment [2] it was -0.73%; in experiment [3], 3.3%; in experiment [4] it was -2.85%; in experiment [5], -0.43%; in experiment [6] it was 2.89%. The inhibition in experiment [7] is 1.79%; in experiment [8], -1.64%; in experiment [9], -2.28%; in [10], -1.11%.

Take `Fc1cccc(COc2ccc(Nc3ncncc3C#Cc3ccccc3)cc2Cl)c1`: the inhibition in [1] amounted to 2.9%; in experiment [2] it was 5.09%; in experiment [3], 7.44%; in experiment [4], 3.73%; in experiment [5], 3.91%; in experiment [6], 2.77%. Further, the inhibition in experiment [7] worked out at 4.63%; in experiment [8], 0.84%; in experiment [9], 3.29%; in experiment [10], 1.58%.

Regarding `Cc1cc(O)cc(C)c1/C=C/c1cncc(C(=O)OC(C)(C)C)c1`, the inhibition in [1] was determined as 39.1%; in experiment [2] it was 11.3%; in [3], 51.5%; in [4], 4.61%; in [5] it was 2.33%; in experiment [6], 3.02%. In addition, the inhibition stood at 4.74% in experiment [7], 2.54% in experiment [8], 1.64% in [9] and 1.16% in experiment [10].

On to `CN(c1ccc(NC(=O)NCCN2CCOCC2)cc1)c1ccnc(Nc2ccc(CS(C)(=O)=O)cc2)n1`, for which the inhibition in experiment [1] turned out to be 1.63%; in experiment [2], 1.67%; in experiment [3] it was 13.6%; in [4], 3.76%; in [5], 4.94%; in experiment [6], 0.64%. Besides, the inhibition amounted to 4% in experiment [7], 2.7% in experiment [8], 2.84% in [9] and 1.76% in experiment [10].

With `c1cnn2ncc(-c3ccnc(NCCCN4CCOCC4)n3)c2c1`, the inhibition in [1] is 3.59%; in experiment [2], 8.43%; in [3] it was 6.17%; in [4], 3.62%; in experiment [5], 1.61%; in experiment [6] it was 4.01%. Further, the inhibition in experiment [7] turned out to be 4.01%; in experiment [8] it was 2.15%; in experiment [9], 0.25%; in experiment [10], 1.02%.

As to `Nc1ncnc2occ(-c3ccc(NC(=O)Nc4cc(C(F)(F)F)ccc4F)cc3)c12`, the inhibition in [1] is 24.3% and 15.7%; in experiment [2], 9.61% and 2.25%; in [3] it was 46.5% and 31.6%; in experiment [4] it was 11.3% and 1.32%; in [5], 10.7% and 0.73%; in [6] it was 2.86% and 1.65%. Besides, the inhibition is 13.2% and 8.78% in experiment [7]; 1.56% and -3.07% in experiment [8]; 1.62% and -3% in experiment [9]; 2.22% and -1.63% in experiment [10].

For the compound `N#Cc1ccc2c(-c3ccnc(NC4CC4)n3)c(-c3ccc(F)cc3)nn2c1`, the inhibition is 0.92% in experiment [1]; 1.95% in experiment [2]; 1.1% in [3]; 1.58% in [4]; -2.63% in [5]; 0.02% in experiment [6]. The inhibition is -1.67% in experiment [7], -0.15% in experiment [8], 0.6% in [9] and 0.02% in experiment [10].

Consider `COc1ccc(Nc2ncc(-c3ccccc3)o2)cc1OC`, for which the inhibition came out at 26.1% in experiment [1]; 5.41% in [2]; 30.2% in experiment [3]; 0.16% in experiment [4]; 2.03% in experiment [5]; 1.73% in experiment [6]. In addition, the inhibition in experiment [7] is 1.42%; in [8], -0.23%; in [9] it was -0.92%; in experiment [10], 1.19%.

As to `CCOc1ccc2c(-c3ccnc(Nc4cc(OC)cc(C(F)(F)F)c4)n3)cnn2n1`, the inhibition in experiment [1] is 13.1%; in experiment [2], 3.74%; in [3], 4.95%; in experiment [4], 8.6%; in experiment [5], 7.42%; in experiment [6], -0.85%. The inhibition is 1.65% in experiment [7], -0.39% in [8], 0.03% in experiment [9] and 0.24% in experiment [10].

A word on the inhibition: it is the change of the read-out against control, counted positive when it falls.
